Assay outcomes deposited in PubChem BioAssay by National Center for Advancing Translational Sciences (NCATS).
DT40 TDP1 CPT = qHTS for Inhibitors of human tyrosyl-DNA phosphodiesterase 1 (TDP1): qHTS in cells in presence of CPT. Potency, µM (doses to about 46.2 µM), for the others: at the highest dose activity change, negative = growth inhibition, most hits filed as inhibitors. 420,000 compounds, 12% hits. AID 686979, 2013. chicken DT40 Tdp1-/-;hTDP1 cells + 20 nM CPT, ATP luminescence, 48 h; also: nearly all actives have a fitted effect of over 55% in size
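Chicken DT40 Tdp1-/- cells complemented with human TDP1, 400 cells/well, exposed to compounds plus 20 nM camptothecin for at least 48 h at 37 C; viability read as ATP content by CellTiter-Glo luminescence.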
GCN5L2 inh = qHTS Assay for Inhibitors of GCN5L2. GCN5L2 HAT assay, ThioGlo1 CoA-SH fluorescence. Potency, µM (titrated, usually from 58.9 µM), without a hit: at the highest dose activity change, negative = inhibition, usual class: inhibitors. 390,000 compounds, 0.21% hits
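qHTS, 1536-well. 20nM enzyme, pH 7.5 HEPES/EDTA/Tween-20 buffer; 15 min compound preinc., RT. Start: 75uM H3(1-25), 70uM AcCoA, 50uM ThioGlo1. Read Ex340/Em540 at t=0 (autofluorescence flag) and t=20 min.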
VDR inh = Inhibitors of the vitamin D receptor (VDR): qHTS; AID 504847, 2011; Vitamin D3 receptor (Homo sapiens), P11473; VDR-SRC2-3 peptide fluorescence polarization, 2 h; Potency, µM, inactives show max response, negative = inhibition, actives largely listed as inhibitors; 400,000 compounds, 0.93% hits
Target sequence (P11473 whole entry, looked up): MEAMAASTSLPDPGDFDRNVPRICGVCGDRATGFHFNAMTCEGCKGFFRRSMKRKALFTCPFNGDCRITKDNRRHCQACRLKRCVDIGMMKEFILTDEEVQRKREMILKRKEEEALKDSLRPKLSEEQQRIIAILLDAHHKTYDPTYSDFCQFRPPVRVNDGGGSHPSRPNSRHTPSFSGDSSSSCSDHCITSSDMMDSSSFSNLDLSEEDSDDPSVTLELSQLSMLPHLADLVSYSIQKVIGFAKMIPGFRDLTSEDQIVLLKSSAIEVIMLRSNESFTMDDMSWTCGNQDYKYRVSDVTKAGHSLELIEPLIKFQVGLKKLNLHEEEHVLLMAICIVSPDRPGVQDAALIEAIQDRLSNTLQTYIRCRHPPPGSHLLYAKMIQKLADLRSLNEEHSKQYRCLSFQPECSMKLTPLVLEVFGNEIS
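Measured by FP: displacement of SRC2-3 coactivator peptide from VDR by library compounds, following a two-hour ambient incubation.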
TDP1 cell noCPT = qHTS for Inhibitors of human tyrosyl-DNA phosphodiesterase 1 (TDP1): qHTS in cells in absence of CPT; DT40 Tdp1-/- hTDP1 cells, no CPT, ATP luminescence, 48 h; Potency, µM (titrated, usually from 46.2 µM), without a hit: top-dose activity change, negative = growth inhibition, usual class: inhibitors; 420,000 compounds, 15% hits; also: nearly all actives have a fitted effect of over 55% in size
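Stably hTDP1-transfected Tdp1-null chicken DT40 cells were treated with library compounds minus camptothecin and grown for at least 48 hr at 37 °C, after which cellular ATP was quantified by luminescence.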
PLK1 PBD block = qHTS for Inhibitors of PLK1-PDB (polo-like kinase 1 - polo-box domain): Primary Screen; Serine/threonine-protein kinase PLK1 (Homo sapiens), P53350; Plk1 PBD binding of FITC phosphopeptide, fluorescence polarization; Potency, µM, without a hit: max response, negative = inhibition, actives largely listed as inhibitors; 360,000 compounds, 2.8% hits; AID 720504, 2013; also: series mostly up to about 57 µM; nearly all actives have a fitted effect of over 65% in size
TDP1 inh = qHTS Assay for Inhibitors of Tyrosyl-DNA Phosphodiesterase (TDP1); Potency, µM (titrated, usually from 130 µM), for inactives: at the highest dose activity change, negative = inhibition, most hits filed as inhibitors; recombinant TDP1, AlphaScreen DNA substrate cleavage; 350,000 compounds, 0.28% hits; AID 485290, 2010; also: nearly all actives have a fitted effect of over 40% in size
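Here, a 5' biotin and 3' phosphotyrosine-FITC DNA oligonucleotide reports Tdp1 activity: intact substrate bridges AlphaScreen beads, while cleavage leaves a 3' phosphate and drops signal. All incubations at room temperature.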
* hit, by the source's call; u = inconclusive; x = no result given; ! = a repeat was not active; [ ] = dose if it differs, or a comment. An excerpt weighted towards active compounds, which were near 18% of everything screened. Calls follow the shape of the dose curve; as a rule, active = well fitted curve in the direction sought with a large enough effect; inconclusive = small, poorly fitted or top-dose-only effect, or another doubt; inactive = no such curve, though single readings can be large; an effect the other way counts as inactive or inconclusive. % is scaled to controls: 0 for no effect and ±100 for the full control effect; potency is read from the fitted curve at half-maximal effect.

SMILES	DT40 TDP1 CPT	GCN5L2 inh	VDR inh	TDP1 cell noCPT	PLK1 PBD block	TDP1 inh
CCN(C(=O)CSc1nc2ccccc2n1CC(=O)Nc1ccccc1C)c1ccccc1	u	17%	8%	21µM*	x	6%
CC(=O)Nc1ccc(NC(=O)CSc2ncnc3sc(C)c(C)c23)cc1	-6%	0%	14%	u	-5%	x
CC1(C)CC(=O)C(=CN2CCOCC2)C(=O)C1	6%	-17%	0%	-6%	-17%	-10%
O=C1CC(=C(c2ccccc2)c2ccccc2)C(=O)N1CCCCN1CCN(c2ccccc2)CC1	15µM*	-5%	9%	9.2µM*	-9%	12%
Cc1csc(NC(=O)CSc2nc3[nH]ncc3c(=O)[nH]2)n1	u	0%	u	29µM*	21µM*	7%
CCCCN1C(=O)C(=O)c2cc(Cl)ccc21	1µM*	-10%	u	0.82µM*	u	5%
CCOc1ccc(OCCC(=O)Nc2ccc(N3CCOCC3)cc2N2CCOCC2)cc1	-1%	x	x	-20%	-3%	x
Cc1ccc(S(=O)(=O)N(C)CCN(C)S(=O)(=O)c2ccc(C)cc2)cc1	u	x	11%	23µM*	-1%	x
CCOC(=O)c1cccc(NC(=O)CCc2c(C)nn(-c3ccc(N4CCOCC4)nn3)c2C)c1	29µM*	21%	9%	u	x	3%
OC(COc1cccc2ccccc12)CN1CCN(c2ccccc2)CC1 (configuration not stated)	18µM*	-19%	-2%	u	-3%	9%
CNC(=O)/C(C#N)=C/c1c(N2CCN(c3cccc(Cl)c3)CC2)nc2c(C)cccn2c1=O	u	1%	-15%	12µM*	-10%	x
O=C1C=CC(=O)c2c(O)c(N3CCN(CCOCCO)CC3)c(Br)c(O)c21	0.65µM*	x	u	0.92µM*	u	x
COc1cccc(Cn2cnc3c(NS(=O)(=O)c4ccc(Cl)cc4Cl)c(C)c(C)cc32)c1	u	-9%	1%	u	-1%	7%
Cc1cc(=O)oc2cc(OS(C)(=O)=O)ccc12	1%	-2%	-14%	-19%	-11%	8%
Cn1c(CSc2nc3ccccc3s2)nc2ccccc21	u	2%	18%	u	-9%	4%
O=C(c1cc(-c2ccccc2)on1)N1CCOc2ccc(CN3CCOCC3)cc2C1	14%[9.04 µM]	x	x	u	x	x
COc1ccc(NC(=O)CCN2CCN(S(=O)(=O)c3cc(Cl)ccc3OC)CC2)cc1	-27%	0%	-12%	-29%	-9%	7%
CN(C)CCNS(=O)(=O)c1ccc(N2CCc3ccccc32)c([N+](=O)[O-])c1	16µM*	-4%	-2%	26µM*	-3%	19%
Cc1cccc(C(c2sc3nc(-c4ccco4)nn3c2O)N2CCN(Cc3ccccc3)CC2)c1 (configuration not stated)	-23%	-15%	8%	-29%	x	5%
O=C(CSc1cccc[n+]1[O-])c1ccccc1Br	3.7µM*	-4%	15%	5.2µM*	-11%	-1%
COc1ccc(C2CC(c3ccccc3)Oc3cc(C)cc(C)c32)cc1 (configuration not stated)	x	x	-6%	x	x	1%
O=C(N/N=C/c1coc2ccc(Cl)cc2c1=O)c1cc(O)cc(O)c1	-11%	-2%	-6%	-16%	27µM*	7%[56.1 µM]
CCOc1c(OC(C)=O)ccc(/C=C2\N=C(SCC)SC2=O)c1[N+](=O)[O-]	8%	-5%	u	-15%	30µM*	2%
Cc1ccc(C(=O)COC(=O)c2nc(Cl)ccc2Cl)cc1	2%	-16%	-8%	1%	-7%	-7%
CNC(=O)[C@H]1O[C@@H](n2cnc3c(NCc4cccc(I)c4)ncnc32)[C@H](O)[C@@H]1O	u	-16%	-1%	16µM*!	4%	7%
SMILES	DT40 TDP1 CPT	GCN5L2 inh	VDR inh	TDP1 cell noCPT	PLK1 PBD block	TDP1 inh
O=C(Nc1ccc(N2CCOCC2)cc1N1CCOCC1)c1ncoc1-c1cccc(F)c1	u	-9%	8%	u	-2%	x
Cc1ccc(Cn2nnc(C(=O)Nc3cc(C)ccc3C)c2N)cc1	u	0%	3%	-7%	-7%	-5%
COC(=O)c1cc(=O)n(Cc2cccs2)c(=NCc2cccs2)s1	-26%	18%	6%	-13%	-3%	6%
CCOc1cccc(/C=N/Nc2nc(N3CCCC3)nc(N3CCCC3)n2)c1O	16µM*	0%	u	13µM*	7%	6%
COc1ccc(OCCNC(=S)Nc2cccc3ccccc23)cc1	-21%	-7%	8%	23µM*	-4%	8%
O=C(c1ccccn1)N1CCN(c2cccc(C(F)(F)F)c2)CC1	-28%	-4%	7%	-13%	-7%	5%
CN(Cc1ccccc1)C(=O)[C@@H]1CCCN1C(=O)[C@@H]1CCCN1C(=O)OC(C)(C)C	-22%	x	x	-28%	4%	x
Cc1ccc(OCc2ccc(C(=O)NN)o2)cc1C	5%	-7%	1%	-8%	2%	4%
COC(=O)c1cc(NC(=O)c2c(Cl)cnn2C)cc(C(=O)OC)c1	1%	-2%	-10%	-2%	-11%	4%
CCCCCc1c(-c2ccc(F)cc2F)ncn1CCc1ccccc1OC	u	x	x	21µM*	3%	x
CC1CCCC(NC(=O)CSc2ccc(F)cc2)C1C (configuration not stated)	-2%	-6%	6%	3%	-7%	5%
CCN1CCN(C(c2ccc(F)cc2)c2sc3nc(-c4ccco4)nn3c2O)CC1 (configuration not stated)	-2%	1%	7%	u	x	10%
Cc1ccn2c(c1)nc(=S)n2C(=O)c1ccccc1	u	-5%	-5%	u	21µM*	-5%
CCCCn1nnnc1C(c1ccccc1)N1CCN(c2ccc(F)cc2)CC1 (configuration not stated)	u	x	x	u	1%	x
Cc1ccc(OCCCn2ccnc2)cc1C	u	-1%	8%	18µM*	2%	-1%
O=C(O)CSC1=NS(=O)(=O)c2ccccc21	u	x	u	u	x	-3%
CN(C)c1nc(NNC(=O)c2ccccc2)nc(N(C)C)n1	0%	x	-20%	0%	-9%	x
c1ccc(N2CCN(c3nc4ccccc4n4cnnc34)CC2)cc1	u	-19%	-9%	u	2%	7%
